Bioassay records from PubChem.
Giardia killer – Small Molecules that selectively kill Giardia lamblia: qHTS | Giardia lamblia trophozoite viability | activity change, % at 7.66 µM, hits read low | 0.15% of 340,000 active; in the data active = activity change below about -80%; inconclusive = between about -30% and that limit;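 note: parasites exposed to compound for two days anaerobically before the ATP read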
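Giardia lamblia trophozoites (100 cells/well) were incubated with compounds for 48 h at 37 deg C under anaerobic conditions. Viability was read as ATP content by one-step luminescence after 15-30 min at room temperature.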
uPA generation – qHTS for Inhibitors of Cell Surface uPA Generation; Potency, µM (top dose mostly 38.3 µM), actives largely listed as inhibitors; 0.31% of 330,000 active; cell surface uPA generation assay, qHTS; active = well fitted inhibition curve with a large enough effect; inconclusive = small, poorly fitted or top-dose-only effect; inactive = no such curve, though single readings can be large or run the other way; tested in mouse RAW 264.7 cells; note: nearly all actives have a fitted effect of over 55% in size
SW480 rerep – A quantitative high throughput screen for small molecules that induce DNA re-replication in SW480 colon adenocarcinoma cells | SW480 DNA re-replication, Hoechst DNA content imaging, 48 h | Potency, µM (highest dose often 46.1 µM), usual class: activators | 1.8% of 340,000 active | AID 624297, 2012; note: nearly all actives have a fitted effect of over 55% in size
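Treated cells incubate 48 hr (37 C, 5% CO2), are stained 40 min with Hoechst, and nuclear fluorescence is enumerated; a rise in nuclei with high DNA signal marks re-replication.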
MCF10A rereplic – A quantitative high throughput screen for small molecules that induce DNA re-replication in MCF 10a normal breast cells; 2.9% of 350,000 active; AID 624296, 2012; Potency, µM (titrated, usually from 46.1 µM), most hits filed as activators; MCF 10A DNA re-replication, Hoechst nuclear intensity, 48 h; note: nearly all actives have a fitted effect of over 50% in size
Of the large screens only hits and unclear results are named; the others gave an inactive call; ! = not active in a repeat. The list is not random: actives were taken first. Their share in the collection is about 4.3%. Unless noted, calls come from the whole dose curve; as a rule, active = well fitted activation curve with a large enough effect; inconclusive = small, poorly fitted or top-dose-only effect; inactive = no such curve, though single readings can be large or run the other way.

Cc1cccc(N/C(N)=N/c2nc(CSc3ccc(Cl)cc3)cc(=O)[nH]2)c1	uPA generation inconclusive, SW480 rerep inconclusive, MCF10A rereplic 3.7µM
Nc1cccc(S(=O)(=O)N2CCOCC2)c1	none (no result: uPA generation, SW480 rerep, MCF10A rereplic)
COc1ccc(C(=O)Nc2ccc(-c3ccc(NC(=O)c4ccc(OC)cc4)c(OC)c3)cc2OC)cc1	MCF10A rereplic 2.31µM
CC(C)(C)c1cc(CCC(=O)NCCc2ccccn2)cc(C(C)(C)C)c1O	none
COC(=O)c1c(C)oc2ccc(N(C(=O)c3ccncc3)S(=O)(=O)c3ccc4ccccc4c3)cc12	MCF10A rereplic 3.3µM
COc1ccc(CN2CCC(N(CCc3ccccc3)Cc3ccccc3)CC2)c(OC)c1	SW480 rerep inconclusive, MCF10A rereplic 15µM
CCN(CC)c1ccc2cc(C(C)=O)c(=O)oc2c1	SW480 rerep 20.6µM, MCF10A rereplic 10µM
CCOC(=O)Nc1ccc2nc(N3CCCCCC3)sc2c1	uPA generation inconclusive, SW480 rerep 10µM, MCF10A rereplic 15µM
CC(O)CN(CC(C)O)c1ccc2c(c1)Cc1cc([N+](=O)[O-])ccc1-2 (configuration not stated)	SW480 rerep 8.2µM, MCF10A rereplic 11.6µM
Cc1ccccc1C(=O)N1CCN(c2ccc(NC(=O)c3ccc([N+](=O)[O-])o3)cc2)CC1	Giardia killer -91, SW480 rerep 1.6µM, MCF10A rereplic inconclusive
CC1=CN(S(=O)(=O)c2ccc(C)cc2)C[C@@H]2[C@H]3CC[C@H](C3)[C@H]12	MCF10A rereplic inconclusive
COc1cc(O)c(C(=O)/C=C/c2ccccc2)c(OC)c1	uPA generation 8.91µM, SW480 rerep inconclusive, MCF10A rereplic inconclusive
Nc1c(Cl)cc(C2=NCCn3c2c2ccc(C(F)(F)F)cc2[n+]3[O-])cc1Cl	Giardia killer -94
CC(=O)Nc1ccc2c(c1)C(N1CC3CCC(CC3)C1)c1ccccc1-2 (configuration not stated)	MCF10A rereplic inconclusive
O=C1C2C(c3ccccc3)=NN(c3ccccc3)C2C(=O)N1c1ccccc1 (configuration not stated)	MCF10A rereplic inconclusive
COc1cccc(-c2cc(C(=O)N3CCN(S(=O)(=O)c4ccc(Br)cc4)CC3)[nH]n2)c1	MCF10A rereplic inconclusive
O=Cc1cccnc1SCc1ccccc1	SW480 rerep 2.6µM
COCCOC(=O)c1c(C)oc2ccc(NS(=O)(=O)c3ccc(C)cc3)cc12	MCF10A rereplic 16µM
COc1ccc(-c2sc3ccc(N4CCOCC4)cc3c2C#CCCO)cc1	uPA generation inconclusive, MCF10A rereplic inconclusive
Cc1cccc(NC(c2ccc(C)s2)c2ccc3ccc(C)nc3c2O)n1 (configuration not stated)	SW480 rerep inconclusive, MCF10A rereplic 5.8µM
CC1CC(C)CN(C(=O)c2cc3c(=O)n4ccccc4nc3s2)C1 (configuration not stated)	MCF10A rereplic 21µM
Cc1ccc2c(c1)/C(=C/c1ccc(F)cc1)C(=O)N2	MCF10A rereplic inconclusive
COc1ccc(-c2cc(C(=O)N3CCN(c4ccccc4)CC3)c3ccccc3n2)cc1	SW480 rerep 1.8µM, MCF10A rereplic 13µM
Cc1ccc2c(c1)C=CC(C#N)N2C(=O)c1ccccc1 (configuration not stated)	SW480 rerep 2.1µM, MCF10A rereplic inconclusive
CSc1ccc(CN(C)Cc2cc(=O)oc3c(C)c(C)ccc23)cc1	MCF10A rereplic inconclusive
O=C1N/C(=N/NC(=O)c2cccc3ccccc23)S/C1=C\c1ccccc1OCc1ccccc1	MCF10A rereplic 23µM
COc1ccc(CN(C)Cc2cc(=O)oc3cc(C)c(C(C)C)cc23)cc1OC	SW480 rerep inconclusive, MCF10A rereplic inconclusive
Clc1ccc(CSc2nc3ccncc3[nH]2)cc1	Giardia killer inconclusive, uPA generation 0.45µM
NC(=O)NC(=O)COC(=O)c1ccc(Cl)c(S(=O)(=O)N(Cc2ccccc2)c2ccc(Cl)cc2)c1	MCF10A rereplic 21µM
CCCc1cc(=O)[nH]c2nnc(SCC(=O)NCc3ccc4c(c3)OCO4)n12	none
O=C1c2cccc3cccc(c23)C(=O)N1c1ccc(O)cc1	Giardia killer inconclusive
Cc1ccc(/C=N/NC(=O)c2cc(-c3ccc(C)o3)[nH]n2)cc1	SW480 rerep inconclusive, MCF10A rereplic 4.6µM
O=C(CCC(=O)Nc1nnc(C2CCCCC2)s1)Nc1ccccc1	none
CC(C(=O)NCc1cccs1)N1CCN(S(=O)(=O)c2ccc3c(c2)OCCCO3)CC1 (configuration not stated)	uPA generation inconclusive
O=C1NC[C@@H](c2ccccc2)OC(=O)[C@@H](Cc2ccc(F)cc2)CC/C=C/C[C@H]1CC(=O)N(CCO)Cc1ccccc1	SW480 rerep 4.6µM, MCF10A rereplic inconclusive (no result: uPA generation)
CO[C@]1(NC(=O)[C@H](C(=O)O)c2ccc(O)cc2)C(=O)N2C(C(=O)O)=C(CSc3nnnn3C)CO[C@H]21	none (no result: Giardia killer, uPA generation)
C=CCNC(=O)/C(C#N)=C/c1ccccc1OCc1ccc(C(=O)OC)cc1	uPA generation inconclusive, MCF10A rereplic 4.6µM
NNC(=O)c1cn2ccccc2n1	none
CCOc1ccc(CSC(=N)N)cc1[N+](=O)[O-]	SW480 rerep inconclusive, MCF10A rereplic inconclusive
CCC(C)(C)c1ccc(OCCCC[n+]2cccc(C)c2C)c(C(C)(C)CC)c1	uPA generation 8.91µM
CNC(=O)c1ccsc1NC(=O)c1ccc(S(=O)(=O)N2CCCc3ccccc32)cc1	uPA generation inconclusive
COc1cc2c(cc1OC)CN(C(=O)CN1CCN(S(=O)(=O)c3ccccc3)CC1)CC2	none
N#Cc1c(-c2ccccc2)c(-c2ccccc2)nn(CC(=O)NNC(=O)Nc2ccccc2)c1=O	uPA generation inconclusive, SW480 rerep 2.91µM, MCF10A rereplic 0.651µM
COC(=O)CCC(=O)NC(=S)Nc1sc(C)c(C)c1C(N)=O	SW480 rerep inconclusive, MCF10A rereplic 1.2µM
CC(C)CNC(=O)C(=O)NCC1OCCCN1S(=O)(=O)c1ccc2c(c1)OCCO2 (configuration not stated)	none
COC(=O)c1nn(-c2ccc3c(c2)CCN3C(C)=O)cc1O	Giardia killer -87 (no result: uPA generation)
CCOC(=O)c1[nH]c(C)c(C(=O)N2CCCC(Nc3ccc(C)c(C)c3)C2)c1C (configuration not stated)	SW480 rerep inconclusive
Cc1ccccc1-n1nc2c(c1NC(=O)C1CCCC1)CS(=O)(=O)C2	MCF10A rereplic 18µM
CC(NC(=O)C(=O)NCCN1CCN(C(=O)c2ccccc2Br)CC1)c1ccccc1 (configuration not stated)	none
CCOc1cc2c(C#N)c(N3CCCC3)nc(N)c2c(N)n1	none
N#CC1=C(N)OC2=C(CC/C2=C\c2ccccc2)C1c1ccccc1 (configuration not stated)	SW480 rerep 14.6µM, MCF10A rereplic 5.8µM
Cc1cc2oc(=O)cc(CN(C)Cc3ccccc3)c2cc1C(C)C	SW480 rerep inconclusive, MCF10A rereplic 15µM
O=[N+]([O-])c1ccc(C=NN2CCCCCC2)cc1	none
O=C1/C(=C\c2ccncc2)CCc2ccccc21	uPA generation inconclusive, MCF10A rereplic inconclusive
N#CC1CC(c2ccccc2)Nc2cc(Cl)ccc2N1 (configuration not stated)	uPA generation inconclusive, SW480 rerep 13µM, MCF10A rereplic inconclusive
Cc1ccc(C2NC(=O)c3ccccc3N2)s1 (configuration not stated)	SW480 rerep 20.6µM, MCF10A rereplic inconclusive
Cc1cc(NC(=O)c2ccc3c(c2)OCO3)no1	none
